About 83,000 compounds went through this panel and 20% of them were active in at least one assay; those are over-represented in the sample as a whole.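 Interpretation: 100, growth as untreated; towards 0, rising growth inhibition; 0, no net growth; 0 to -100, cell death. Compounds scoring below 10 were considered active.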 Unmarked numbers belong to inactive results. Calls of active or inactive are those of the source.

Some test systems named below: NCI-H23 lung; NCI-H226 lung; NCI-H322M lung; HOP-62 NSCLC; NCI-H460 lung; HOP-92 NSCLC; NCI-H522 lung; A549/ATCC NSCLC; 786-0 renal; COLO 205 colon; DU-145 prostate; K-562 leukemia; MALME-3M melanoma; RXF 393 renal; SF-268 CNS; SF-295 CNS; SF-539 CNS; UACC-257 melanoma; M14 melanoma; MDA-MB-231 breast.
Holding throughout (test): NCI-60 one-dose screen, 48 h (100 = growth as untreated, 0 = no growth, -100 = all killed)
Holding throughout (conditions): 10 µM unless noted

As for `O=C(Nc1ccc([As]=[As]c2ccc(NC(=O)c3ccccc3)cc2)cc1)c1ccccc1` (stereo not drawn), the growth was -71.3% (active) with NCI-H23 lung; -85.5% (active) in the experiment on NCI-H226 lung; -76.8% (active) in the experiment with NCI-H322M lung; -96.7% (active) with HOP-62 NSCLC; -30.5% (active) with NCI-H460 lung; -93.1% (active) in the experiment on HOP-92 NSCLC. The growth in the experiment on NCI-H522 lung was -75.9% (active); in the experiment with A549/ATCC NSCLC it was -63.2% (active); in the experiment with 786-0 renal, -94.3% (active); with COLO 205 colon, -83.4% (active); in the experiment on DU-145 prostate, -96% (active); in the experiment with K-562 leukemia, -16.8% (active). In addition, the growth was -80.5% (active) in the experiment with MALME-3M melanoma; -97.8% (active) in the experiment with RXF 393 renal; -91.4% (active) in the experiment with SF-268 CNS; -52.7% (active) in the experiment on SF-295 CNS; -90.9% (active) with SF-539 CNS; -87% (active) with UACC-257 melanoma. The growth with M14 melanoma was -89% (active).
For `Nc1nc([Se])c2ncn(C3OC(CO)C(O)C3O)c2n1` (stereo not drawn), the growth with NCI-H23 lung is 51%; in the experiment on NCI-H226 lung, 78.5%; with NCI-H322M lung it was 84.3%; in the experiment with HOP-62 NSCLC, 12.3%; in the experiment on NCI-H460 lung it was 27.4%; with HOP-92 NSCLC, 43%. Besides, the growth in the experiment on NCI-H522 lung was 71.6%; with A549/ATCC NSCLC, 102%; in the experiment on 786-0 renal, 29.4%; with COLO 205 colon, 124%; with DU-145 prostate, 39.9%; with K-562 leukemia it was 21.7%. Further, the growth is 69.3% with MALME-3M melanoma; 22% with MDA-MB-231 breast; 87% in the experiment on SF-268 CNS; 42.6% in the experiment with SF-295 CNS; 81% in the experiment with SF-539 CNS; 83.8% in the experiment with UACC-257 melanoma. Moreover, the growth in the experiment on M14 melanoma was 40.6%.
Consider `Cc1ccc(C(=O)NCCCOc2ccc(N)cc2Cl)cc1S(=O)(=O)F`, for which the growth with NCI-H23 lung is 98.9%; with NCI-H226 lung, 89%; in the experiment with NCI-H322M lung, 87.2%; with HOP-62 NSCLC, 89.1%; in the experiment on NCI-H460 lung, 102%; in the experiment with HOP-92 NSCLC, 96.6%. Further, the growth in the experiment on NCI-H522 lung is 73.5%; with A549/ATCC NSCLC it was 90.1%; in the experiment on 786-0 renal, 86%; in the experiment with COLO 205 colon, 105%; in the experiment on DU-145 prostate, 107%; in the experiment with K-562 leukemia, 91.9%. Also, the growth was 87.6% in the experiment with MALME-3M melanoma; 106% in the experiment with MDA-MB-231 breast; 102% with SF-268 CNS; 86.3% in the experiment on SF-295 CNS; 103% in the experiment with SF-539 CNS; 87.1% in the experiment on UACC-257 melanoma. Moreover, the growth in the experiment on M14 melanoma was 97.8%.
`C/C=C(\C)C(=O)O[C@@H]1C(O)[C@H]2OC(COC(=O)CCC(=O)CCCCCC[C@H](CCCCC)O[C@@H]3OC(C)[C@H](OC(C)=O)C(O)[C@H]3O2)[C@H]1OC(=O)/C=C/c1ccccc1` (stereo partly drawn): the growth in the experiment on NCI-H23 lung is 37.1%; in the experiment on NCI-H226 lung, 1.09% (active); with NCI-H322M lung, 27%; with HOP-62 NSCLC, -2.42% (active); with NCI-H460 lung, 15.9%; in the experiment on HOP-92 NSCLC it was -11.4% (active). Also, the growth in the experiment with NCI-H522 lung is 20.9%; in the experiment with A549/ATCC NSCLC, 20.2%; in the experiment with 786-0 renal, 5.52% (active); in the experiment on COLO 205 colon, -2.63% (active); in the experiment on DU-145 prostate, 22.5%; in the experiment with K-562 leukemia, 30.2%. Further, the growth in the experiment with MALME-3M melanoma is 14.9%; in the experiment on MDA-MB-231 breast, -5.32% (active); in the experiment on SF-268 CNS, 18.1%; in the experiment on SF-295 CNS, -33.6% (active); in the experiment on SF-539 CNS it was -9.75% (active); in the experiment with M14 melanoma, -13.1% (active).
Consider `CCCCN1CCCC[C@@H]1C(=O)N[C@H](C(=O)N(C)[C@H](CCc1nc(C(=O)N[C@@H](Cc2ccccc2)C[C@H](C)C(=O)OC)cs1)C(C)C)[C@@H](C)CC`, for which the growth in the experiment with NCI-H23 lung was 62.6%; with NCI-H226 lung it was 84%; in the experiment on NCI-H322M lung it was 71.1%; with HOP-62 NSCLC it was 56.9%; with NCI-H460 lung, 57.5%; with HOP-92 NSCLC it was 22.2%. The growth in the experiment with NCI-H522 lung was 25.1%; in the experiment on A549/ATCC NSCLC it was 58.8%; in the experiment on 786-0 renal it was 66.8%; in the experiment with COLO 205 colon it was 22.3%; with DU-145 prostate it was 79.2%; in the experiment with K-562 leukemia, 34%. The growth was 48.5% in the experiment with MALME-3M melanoma; 59.6% in the experiment with MDA-MB-231 breast; 64.4% in the experiment on SF-268 CNS; 26.3% in the experiment with SF-295 CNS; 84% with SF-539 CNS; 48.6% with M14 melanoma.
Regarding `CCOC(=O)CCC(NC(=O)C(Cc1ccc(N(CCCl)CCCl)cc1)NC=O)C(=O)OCC` (stereo not drawn), the growth in the experiment on NCI-H23 lung was 1.98% (active); in the experiment on NCI-H226 lung it was 57.5%; with NCI-H322M lung it was 88%; in the experiment with HOP-62 NSCLC it was 113%; in the experiment on NCI-H460 lung, 8.71% (active); in the experiment with HOP-92 NSCLC it was -2.74% (active). In addition, the growth in the experiment with NCI-H522 lung was -67.6% (active); in the experiment on A549/ATCC NSCLC, 61.8%; with 786-0 renal, -40.8% (active); with COLO 205 colon, 111%; with DU-145 prostate, 36.3%; in the experiment on K-562 leukemia, 35.6%. The growth in the experiment on MALME-3M melanoma is -80.2% (active); with RXF 393 renal it was -75.9% (active); with SF-295 CNS, 21.5%; in the experiment with SF-539 CNS, -61.7% (active); in the experiment with UACC-257 melanoma, -9.97% (active); in the experiment with M14 melanoma, -62.9% (active).
Consider `COC(=O)[C@@H](C)C[C@H](Cc1ccccc1)NC(=O)c1csc(CC[C@H](C(C)C)N(C)C(=O)[C@@H](NC(=O)[C@H]2CCCCN2C)C(C)C)n1`, for which the growth in the experiment with NCI-H23 lung is 32.4%; in the experiment with NCI-H226 lung, 50.2%; with NCI-H322M lung, 44.4%; in the experiment on HOP-62 NSCLC, 21.7%; in the experiment on NCI-H460 lung, 6.76% (active); in the experiment with HOP-92 NSCLC, 52.8%. The growth was -12.9% (active) in the experiment with NCI-H522 lung; 19% with A549/ATCC NSCLC; 10.9% in the experiment with 786-0 renal; -38.9% (active) in the experiment with COLO 205 colon; 10.8% with DU-145 prostate; 6.9% (active) in the experiment with K-562 leukemia. Moreover, the growth with MALME-3M melanoma is 61.2%; in the experiment with MDA-MB-231 breast it was 14.2%; in the experiment with SF-268 CNS, 27%; in the experiment on SF-295 CNS, -6.82% (active); in the experiment with SF-539 CNS it was -9.08% (active); with M14 melanoma, -13.3% (active).
Consider `Cc1cc(N(CCCl)CCCl)ccc1/C=N\NC(=O)c1ccncc1`, for which the growth is 87.8% in the experiment with NCI-H23 lung; -7.98% (active) with NCI-H226 lung; 113% in the experiment with NCI-H322M lung; 79.4% with HOP-62 NSCLC; 25.9% in the experiment with NCI-H460 lung; 97% in the experiment on HOP-92 NSCLC. Besides, the growth in the experiment on NCI-H522 lung is 101%; in the experiment with A549/ATCC NSCLC it was 78.4%; with 786-0 renal it was 82.5%; with COLO 205 colon, 98%; in the experiment with DU-145 prostate, 82.4%; in the experiment with K-562 leukemia it was 85.2%. Besides, the growth with MDA-MB-231 breast was 96.4%; in the experiment on RXF 393 renal it was 91.7%; in the experiment with SF-268 CNS, 70.7%; in the experiment on SF-295 CNS, 56.2%; in the experiment on SF-539 CNS it was 60.3%; with UACC-257 melanoma, 79.8%. Moreover, the growth in the experiment with M14 melanoma was 90.4%.

Source of the values: PubChem BioAssay (NCI).
